Hits are enriched below; roughly 6.7% of the tested compounds scored in any of these assays.
BoNT A protease: BoNT/A light chain protease inhibitors, primary screen, biochemical, flow cytometry, MLPCN library. inhibition, % at 10 µM. Botulinum neurotoxin type A light chain protease (Clostridium botulinum A str. ATCC 3502). multiplex microsphere protease substrate cleavage. 0.17% of 360,000 active. AID 588499, 2011; also: plate controls were buffer without enzyme for full effect and enzyme alone for no effect
Anthrax LF inh2: Bacillus anthracis LF protease inhibitors, primary screen, biochemical, multiplex microsphere, MLPCN library | Lethal factor (Bacillus anthracis), P15917 | multiplex microsphere protease cleavage assay | inhibition, % at 10 µM | 0.12% of 360,000 active; also: plate controls were buffer without enzyme for full effect and enzyme alone for no effect
GDH-TPI counter: GDH-TPI coupling enzyme inhibitors, primary screen, artefact control for M. tuberculosis FBA inhibitor project, biochemical, absorbance, full deck. GDH-TPI coupled enzyme counterscreen, NADH absorbance. inhibition, % at 4.8 µM. 1.2% of 360,000 active. AID 588335, 2011; in the data active = inhibition above about 30%;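 also: 0% = DMSO wells and 100% = wells lacking the enzyme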
Autofluor counter: compound fluorescence in toxin protease inhibitor counterscreen. 3.1% of 360,000 active. compound autofluorescence counterscreen, microsphere flow cytometry; hits give high values. fluorescence intensity (no concentration beside the values). AID 624483; in the data active = fluorescence intensity above about 16000; inconclusive = no clear call, values can overlap the other calls
BoNT-F LC inh: BoNT/F light chain protease inhibitors, primary screen, biochemical, flow cytometry, MLPCN library | Botulinum neurotoxin type F light chain protease (Clostridium botulinum) | Multiplex microsphere protease cleavage assay | inhibition, % at 10 µM | 0.22% of 360,000 active; in the data active = inhibition above about 35%, passing the limit was not always enough; inconclusive = no clear call, values can overlap the other calls; also: plate controls were buffer without enzyme for full effect and enzyme alone for no effect
FBA Mtb inh: Mtb FBA enzyme inhibitors, primary screen, biochemical, fluorescence, strain H37Rv. 2.3% of 360,000 active. purified M. tuberculosis FBA, fluorescence read-out. Fructose-bisphosphate aldolase (Mycobacterium tuberculosis (strain ATCC 25618 / H37Rv)), …. inhibition, % at 1 µM; in the data active = inhibition above about 27%;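 also: 0% = vehicle and 100% = reference inhibitor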
Numbers without * were called inactive; ? = inconclusive; / = no result given; + = active, no number. Rule as the data show it, unless noted: active = inhibition above about 30%; inconclusive = no clear call, values can overlap the other calls; inactive = below that.

SMILES	BoNT A protease	Anthrax LF inh2	GDH-TPI counter	Autofluor counter	BoNT-F LC inh	FBA Mtb inh
CCCCOc1ccccc1Cn1c(=O)oc2ccccc21	-0.3	-5.9	-2.5	3206	-4.7	-5.5
CN1C(=O)C(CC(=O)O)S/C1=N\N=C\c1ccc(O)cc1O (stereo not drawn)	0.1	-4.8	51.9*	3450	-1.3	-0.7
COc1cc(/C=N/Nc2ccc(C(=O)O)cc2)ccc1O	0.4	-2.4	33.1*	2596	1.0	2.2
COc1ccccc1NC(=O)CCN1C(=O)c2ccccc2C1=O	0.0	7.3	-0.4	3571	3.2	2.5
Cc1cc(NO)nc(-c2ccc(Br)cc2)n1	-3.1	-2.4	12.4	24290*	-5.1	-0.3
O=C(CSc1nc2ccccc2c(=O)n1CC1CCCO1)NCC1CCCO1 (stereo not drawn)	?	-7.8	0.0	17453*	7.6	-1.1
CC(C)CCN1CCC(CN2CCNC(=O)C2=O)CC1	-0.1	-0.8	-4.2	3571	3.5	3.0
O=C(CCS(=O)(=O)c1ccccc1)Nc1nc2cc3c(cc2s1)OCCO3	-1.3	-3.7	3.8	5890	-8.5	0.1
CC(=O)NC(C)C(c1cccs1)N1CCN(c2ccccc2)CC1 (stereo not drawn)	?	-1.7	-0.4	16460*	0.8	3.3
CCOC(=O)c1cnn(-c2cc(C(C)(C)C)nc3c(-c4ccccc4)c(C)nn23)c1N	?	-4.1	7.0	26542*	-10.8	-2.4
Cc1ccc(NC(=O)C2CCCN(c3ncnc4c3nc3n4CCCCC3)C2)nc1 (stereo not drawn)	-1.3	2.0	-5.5	6296	-0.3	-2.6
c1ccc(OCc2nc3ccccc3[nH]2)cc1	0.4	-4.6	-13.5	22117*	-1.8	1.9
CC(C)C[C@H](NC(=O)CCCn1nnc2ccccc2c1=O)C(=O)O	1.2	-2.6	58.9*	4309	0.0	-0.5
O=C1OCCN1C(=O)[C@H]1[C@H](c2ccc(Cl)cc2)C(c2ccc(F)cc2)=NN1c1ccc(Br)cc1	0.4	3.1	30.9*	2930	-3.5	55.1*
COc1ccc(/C=C/C(=O)Nc2nonc2NC(C)=O)cc1	-0.2	-1.3	27.5	2493	-1.6	3.1
COc1ccc(/C=C/c2nc3ccccc3n2Cc2ccccc2OC)cc1	0.3	-0.8	17.1	2565	-0.8	17.1
CC(=O)c1cnc(N(C)C)s1	-0.9	-6.9	38.5*	3991	-26.2	2.6
Nc1ccc2nc(-c3ccccc3)[nH]c2c1	-0.8	-8.4	20.9	3398	-30.3	+
O=C(Nc1ccc2c(c1)OCCO2)c1cnc2n(c1=O)CCS2	-0.3	-2.1	31.0*	5621	-1.3	-1.4
CCOC(=O)/C(C#N)=C1/C=CN(C)C(C)=N1	0.8	5.0	67.3*	9944	-6.7	-2.0
CC(CC(=O)Nc1ccc2c(c1)c(=O)n(C)n2Cc1ccc(Cl)cc1)C(F)(F)F (stereo not drawn)	-0.4	-3.3	11.1	3865	-0.7	143.0*
CCOC(=O)C1CCN(C(=O)c2ccc3c(c2)OCO3)CC1	2.0	-1.1	-6.2	22950*	2.0	1.5
c1ccc2c(c1)C1=NCCN1c1ccccc1-2	0.1	-7.3	7.6	3330	-1.1	72.6*
N#Cc1nc(COc2ccc(Br)cc2)oc1NCCN1CCOCC1	-2.1	0.2	-4.6	23449*	-2.5	3.8
Cc1cccc(C(C)(C)C)c1OCCN1CCCC1	-0.1	-2.5	5.2	2099	-7.0	3.9
SMILES	BoNT A protease	Anthrax LF inh2	GDH-TPI counter	Autofluor counter	BoNT-F LC inh	FBA Mtb inh
O=C(O)c1cccc(-c2ccc(/C=N/NC(=O)C3COc4ccccc4O3)o2)c1 (stereo not drawn)	-1.1	-0.6	38.1*	2187	-5.4	4.6
c1nc(NCC2CCCO2)c2[nH]cnc2n1 (stereo not drawn)	1.0	-1.2	2.0	10706	6.7	1.6
CCOC(=O)CSc1nc2sc3c(c2c(=O)n1-c1ccc(C)cc1)CCN(C)C3	11.8	-4.0	25.4	3938	-3.7	10.2
O=C(NCCc1cn2ccsc2n1)C1CCCCC1	-0.2	-2.4	5.8	6111	-10.4	-2.2
Cc1ccc2[nH]c3c(c2c1)CN(C(=O)CN1c2ccc(F)cc2CCC1C)CC3 (stereo not drawn)	?	-8.2	7.7	21807*	-11.4	-0.9
CC(C)CCNC(=O)C1CCC(CNS(=O)(=O)c2cccc3nsnc23)CC1 (stereo not drawn)	-0.9	0.4	-0.8	5295	-3.4	0.2
COc1ccc(C(CNC(=O)c2ccc(Cl)c(S(=O)(=O)N3CCCC3)c2)N2CCCC2)cc1 (stereo not drawn)	-9.6	-1.8	6.4	30581*	25.5	0.9
Cc1cc(=O)oc2cc(NC(=O)c3cccc(Br)c3)ccc12	-0.7	-1.9	15.5	3845	-1.3	0.6
CC1(C)N(OCc2ccccc2)C(=O)C(=O)N(OCc2ccccc2)C1(C)C	?	-12.7	-1.5	20720*	7.7	1.6
O=c1ccc(/C=C/c2ccccc2)nn1Cc1ccccc1	-0.2	-2.5	10.8	4223	?	25.4
CCOC(=O)c1c(NC(=O)C[n+]2ccc(Cc3ccccc3)cc2)sc(C)c1C	0.0	-2.0	8.5	4149	-3.9	-2.0
COc1ccc(N=c2cc(-c3ccc(OC)cc3)oc3ccccc23)cc1	-1.9	-1.6	18.4	2195	-12.5	13.1
CC1(C)OC(C)(C)/C(=C\c2ccc(OCC(N)=O)cc2)C1=O	-0.2	7.4	34.8*	3462	6.1	-5.7
O=C1c2ccc3c4c(ccc(c24)C(=O)N1c1cccc(O)c1)C(=O)N(c1cccc(O)c1)C3=O	-1.2	-9.3	35.1*	4443	0.0	3.0
O=C(NCCN1CCOCC1)c1cc2sccc2n1Cc1ccc(F)cc1	4.2	-9.0	4.2	15116	7.5	-0.5
CC(=O)Nc1ccc(S(=O)(=O)N2CCN(c3cc(C)nc4ccccc34)CC2)cc1	0.1	2.9	3.1	4777	7.4	1.8
O=C(COc1cc2oc(=O)c3c(c2cc1Cl)CCCC3)NCc1cccnc1	0.8	-0.4	0.4	5467	-0.7	2.4
COC(=O)c1ccccc1NC(=O)CC(=O)Nc1ccccc1C(=O)OC	2.4	8.6	10.5	3791	12.6	4.9
c1ccc(-c2nn3cnnc3c3ccccc23)cc1	-0.4	-0.7	6.3	4509	3.9	-4.4
CCOC(=O)c1cccc(NS(=O)(=O)c2c(C)[nH]c(=O)[nH]c2=O)c1	1.4	-9.9	-14.7	19045*	0.7	2.3
CCCCn1c(N)c(C(=O)OCC2CCCO2)c2nc3ccccc3nc21 (stereo not drawn)	3.3	2.3	17.9	10838	-4.6	+
